In PubChem BioAssay (NCATS):
Results filed as inconclusive are left out. Active and inactive are the calls of the source. Calls come from the whole dose curve; as a rule, active = well fitted inhibition curve with a large enough effect; inconclusive = small, poorly fitted or top-dose-only effect; inactive = flat fitted curve, though single readings scatter.

Each molecule was assayed on GB4 (assay: qHTS profiling for inhibitors of Plasmodium falciparum proliferation (AID 504749; note: nearly all actives have a fitted effect of over 60% in size;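 for activity, negative = inhibition: 0% = DMSO vehicle and full inhibition = artemisinin control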)). Details: P. falciparum in erythrocytes, SYBR Green DNA, 72 h; series mostly up to 28.7 µM; activity, negative = inhibition: at the top concentration.
In short: (§1)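 In a 72 h erythrocytic culture (37 C, humidified, 5% CO2) at 2.5% hematocrit and 0.3% starting parasitemia, compounds were tested; SYBR Green I in detergent lysis buffer stained parasite DNA overnight.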
Potency is the fitted concentration of half-maximal effect.

SMILES	activity, negative = inhibition	Potency
CC(C)CCC[C@@H](C)[C@H]1CC[C@H]2[C@@H]3CC[C@@H]4C[C@H](O)CC[C@]4(C)[C@H]3CC[C@]12C	-1.72% (inactive)	
ClC(Cl)Cl	-1.76% (inactive)	
FC(F)(F)C(F)(F)C(F)(F)C(F)(F)C(F)(F)F	-0.991% (inactive)	
CC(CC=O)CCCC(C)(C)O (centres undefined)	-11.4% (inactive)	
CC(C)[C@H](N)C(=O)OCC(CO)OCn1cnc2c(=O)[nH]c(N)nc21 (some centres undefined)	-17.2% (inactive)	
CC(C)CCC[C@@H](C)[C@H]1CC[C@H]2[C@@H]3CC=C4C[C@@H](O)CC[C@]4(C)[C@H]3CC[C@]12C	2.12% (inactive)	
CC(C)c1ncc([N+](=O)[O-])n1C	-4.01% (inactive)	
CCCc1ccc(C(=O)O)cc1	-11.7% (inactive)	
C=CC(=O)O	-9.53% (inactive)	
COC(=O)CC[C@H](N)C(=O)O	-6.67% (inactive)	
CN1C(=O)C[C@@H](C(=O)N[C@@H](Cc2cnc[nH]2)C(=O)N2CCC[C@H]2C(N)=O)NC1=O	2.21% (inactive)	
Cc1ncc(C[n+]2csc(CCOP(=O)(O)O)c2C)c(N)n1	-2.9% (inactive)	
O=C(O)COc1ccccc1/C=N/NC(=O)c1ccncc1	-4.19% (inactive)	
O=C(/C=C/c1cccc(F)c1)NC1CC1	2.21% (inactive)	
CC(C)(Oc1ccc(C2CCCc3ccccc32)cc1)C(=O)O (centres undefined)	-4.52% (inactive)	
O=C(O)[C@H]1C(=CCO)O[C@H]2CC(=O)N12	-6.7% (inactive)	
CN=C1C=CC(=C(c2ccc(N(C)C)cc2)c2ccc(N(C)C)cc2)C=C1		675 nM (active)
CO	-7.49% (inactive)	

Each molecule was assayed on HB3 in the same assay as above. Details: P. falciparum in erythrocytes, SYBR Green DNA, 72 h; series mostly up to 28.7 µM; activity, negative = inhibition: at the top concentration.
In short: as §1

SMILES	activity, negative = inhibition
CCCCC(CC)COS(=O)(=O)O (centres undefined)	6.59% (inactive)
CC1(O)CCC(C(C)(C)O)CC1 (centres undefined)	-2.05% (inactive)
CCCCCCOC(=O)c1cccnc1	2.52% (inactive)
FC(F)(F)COCC(F)(F)F	3.4% (inactive)
CCCCCCCCCCCC(=O)N(CCO)CCO	3.1% (inactive)
O=P(O)(O)OC[C@H]1O[C@](O)(COP(=O)(O)O)[C@@H](O)[C@@H]1O	2.3% (inactive)
COc1cc(S(C)=O)ccc1-c1nc2ncccc2[nH]1 (centres undefined)	8.26% (inactive)
O=c1[nH]c(=O)n([C@H]2C[C@H](O)[C@@H](CO)O2)cc1/C=C/Br	3.24% (inactive)
CC(=O)[C@H]1CC[C@H]2[C@@H]3C=CC4=CC(=O)CC[C@@]4(C)[C@H]3CC[C@]12C	1.31% [at 12.8 µM] (inactive)
NC(N)=O	7.04% (inactive)
CCC(C(=O)NC(N)=O)c1ccccc1 (centres undefined)	0.972% (inactive)
CC(CCc1ccc(O)cc1)NCC(O)c1ccc(O)cc1 (centres undefined)	10.9% (inactive)
Nc1nccs1	10.9% (inactive)
NC(=S)NS(=O)(=O)c1ccc(N)cc1	7.7% (inactive)
O=C(OCc1ccccc1)c1ccc(O)cc1	-2.03% (inactive)
CC1C(=O)CC2C3(C)CCC2(C(C)C(=O)O)C(=O)C13 (centres undefined)	5.16% (inactive)

SMILES	activity, negative = inhibition
O=C(NNCS(=O)(=O)O)c1ccncc1	-5.05% (inactive)
CC(=O)Nc1ccc(OC(C)=O)cc1	7.79% (inactive)
CC/C(=C(/CC)c1ccc(OP(=O)(O)O)cc1)c1ccc(OP(=O)(O)O)cc1	-5.71% (inactive)
OC[C@H]1O[C@@](CO)(O[C@H]2O[C@H](CO)[C@@H](O)[C@H](O)[C@H]2O)[C@@H](O)[C@@H]1O	5.17% (inactive)
[O-][N+](=Nc1ccccc1)c1ccccc1	1.84% (inactive)
NC(=O)[C@H]1O[C@@H](O)[C@H](O)[C@@H](O)[C@@H]1O	-0.266% (inactive)
CC(C)CCC[C@@H](C)[C@H]1CC[C@H]2[C@@H]3CC[C@@H]4C[C@H](O)CC[C@]4(C)[C@H]3CC[C@]12C	5.05% (inactive)
ClC(Cl)Cl	2.16% (inactive)
FC(F)(F)C(F)(F)C(F)(F)C(F)(F)C(F)(F)F	1.78% (inactive)
CC(CC=O)CCCC(C)(C)O (centres undefined)	-11.9% (inactive)
CC(C)[C@H](N)C(=O)OCC(CO)OCn1cnc2c(=O)[nH]c(N)nc21 (some centres undefined)	5.2% (inactive)
CC(C)CCC[C@@H](C)[C@H]1CC[C@H]2[C@@H]3CC=C4C[C@@H](O)CC[C@]4(C)[C@H]3CC[C@]12C	-1.33% (inactive)
CC(C)c1ncc([N+](=O)[O-])n1C	-2.51% (inactive)
CCCc1ccc(C(=O)O)cc1	5.86% (inactive)
C=CC(=O)O	9.82% (inactive)
